Source: PubChem
L major viab – inhibitors of Leishmania major promastigote growth; inhibition, % at 10 µM; hit rate 9% among 200,000; AID 1063; Leishmania major promastigotes, resazurin fluorescence viability; in the data active means inhibition above about 50%;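 further: promastigotes grown with compound for 44 hours at 28 °C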
Arbovirus inh – antivirals against arbovirus infection. arbovirus infection cell-based antiviral screen. inhibition, % at 10 µM. hit rate 0.37% among 200,000. AID 1251; in the data active means inhibition above about 30%
CHOP inh – inhibitors of CHOP induction in ER stress response; CHO-K1 CHOP-promoter luciferase, tunicamycin-induced, 15-18 h; inhibition, % at 10 µM; hit rate 3.8% among 220,000; AID 2732;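 active means compounds that reduced the stress-induced luciferase reporter signal by more than about 70% of percent inhibition, limit read from the data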;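 further: 0% = tunicamycin plus vehicle and 100% = wells without tunicamycin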
WT yeast gro inh – growth inhibition of WT yeast, mitochondrial fusion screen | inhibition, % at 10 µM | hit rate 2.1% among 190,000 | mitochondrial fusion phenotypic screen, WT strain; in the data active means inhibition above about 58%; tested in S. cerevisiae
Numbers without * were called inactive; nt = not tested or not shown. An excerpt weighted towards active compounds, which were near 12% of everything screened.

SMILES	L major viab	Arbovirus inh	CHOP inh	WT yeast gro inh
COC(=O)CSc1nc(N)c2c3c(sc2n1)CCCC3	70.6*	1.4	-4.7	-14.2
COc1cc(OC)cc(C(=O)NNC(=O)NC2CCCCC2)c1	-4.1	-9.3	16.7	-0.8
C=CCN(CC=C)C(=O)c1cc(Cl)ccc1[N+](=O)[O-]	51.3*	1.6	-3.3	2.9
Cc1nn(CC(=O)NCc2cc3ccccc3[nH]2)c(C)c1[N+](=O)[O-]	29.6	4.8	-3.3	-4.4
CCOC(=O)N1CCN(CC(=O)Nc2ccc(OC)cc2)CC1	-6.1	9.3	-5.9	10.6
Cc1ccc(C(C[N+](=O)[O-])c2c(-c3ccccc3O)[nH][nH]c2=O)cc1 (centres undefined)	100.4*	-27.3	10.5	9.3
COc1ccccc1C(=O)NNC(=S)NC(=O)c1sc2ccccc2c1Cl	53.8*	-4.4	80.0*	-7.9
Cc1nnc(SCC(=O)Nc2ccc(Cl)cn2)s1	56.6*	-2.2	17.4	-12.9
O=C(/C=C/c1ccco1)Nc1sc2c(c1C(=O)O)CCC2	-2.0	73.4*	-48.7	0.2
Cc1[nH]n(-c2ccc([N+](=O)[O-])cc2)c(=O)c1C=NCCN1CCN(C(=O)c2ccccc2)CC1	-5.4	-12.2	18.0	53.1
O=C1c2ccccc2C(=O)N1Nc1ccccc1	32.9	-39.2	17.4	-18.3
CCCn1c(=N)n(CC(=O)c2ccc([N+](=O)[O-])cc2)c2ccccc21	64.0*	-10.2	0.1	26.0
Cc1ccnn1CCC(=O)N1CCCC(CCC(=O)N2CCN(c3ccccn3)CC2)C1 (centres undefined)	-1.1	3.0	6.7	4.6
COc1ccc2[nH]c(=O)c(CN(Cc3cccs3)S(=O)(=O)c3c(C)ccc4nsnc34)cc2c1	98.2*	19.2	-24.7	18.2
COc1cc(C(=O)O)cc(NC(=O)c2cccs2)c1OC	25.9	-3.3	13.2	-11.6
CCN1C(=O)[C@@H]2C(C(=O)c3cnccn3)=NN[C@@H]2C1=O	nt	nt	6.0	nt
O=C(NCC(=O)N(Cc1ccccc1)C(C(=O)NC1CCCC1)c1ccncc1)c1ccco1 (centres undefined)	-3.0	3.5	17.8	-13.2
CC1=Nc2cc(C(=O)NCc3ccco3)ccc2Sc2ccc(C)cc21	59.2*	-2.5	-20.0	22.0
COc1ccc(CCN(C(=O)c2cccc(F)c2)C2CC(=O)N(c3ccc(OC)cc3)C2=O)cc1 (centres undefined)	72.4*	4.3	42.5	-15.6
CCC(OCC(O)CN1CCN(CCN2C(=O)c3cccc4cccc(c34)C2=O)CC1)c1ccccc1 (centres undefined)	97.0*	-27.9	20.0	57.9
CCN(CC)S(=O)(=O)c1c(OC)cc(C)c(Cl)c1C	1.5	-14.5	23.4	-16.3
O=C(Nc1nc(-c2ccccc2)cs1)C1c2ccccc2Oc2ccccc21	1.6	0.1	22.4	38.1
CSc1nc(SCC(=O)NCC2CCCO2)c2c3c(sc2n1)CN(C)CC3 (centres undefined)	nt	nt	-7.7	nt
CCCc1nn(-c2cc(Cl)ccc2OC)c2c1C(=O)CCC2	15.2	-7.6	30.4	-4.3
Cc1cccc2[nH]c3c(N4CCC5(CC4)OCCO5)ncnc3c12	42.8	-8.9	-2.6	-8.6
SMILES	L major viab	Arbovirus inh	CHOP inh	WT yeast gro inh
CC(C)NCCOCCOc1ccc(Cl)cc1Br	94.5*	-32.0	-12.6	7.7
Cc1ccc(CC2(O)CC(C)N(C)CC2C)c(C)c1 (centres undefined)	69.4*	7.8	37.7	8.3
CCOc1ccc(-c2nnn(CC(=O)NCCc3c[nH]c4ccccc34)n2)cc1	93.9*	10.4	46.0	13.9
COc1cc(C)ccc1OCCOCCOc1c(C)cc(C)cc1Br	-6.6	13.5	83.5*	1.5
CC(OC(=O)CN1C(=O)C2C3C=CC(C4CC34)C2C1=O)C(=O)c1ccccc1 (centres undefined)	nt	nt	3.0	nt
O=C(NCC1CCCO1)C1CC(=O)N(C2CCCC2)C1 (centres undefined)	-8.2	-4.8	-10.1	2.8
CCC(=O)N1CCc2cc(Br)cc(S(=O)(=O)NCC3CCCO3)c21 (centres undefined)	0.0	11.6	-8.7	-18.4
O=C(N/C(=C/c1ccco1)C(=O)N1CCCCC1)c1cccs1	-3.8	0.1	9.3	-6.4
Cc1cccc(C)c1NC(=S)N(Cc1ccccc1)Cc1cccnc1	88.9*	-5.4	19.2	-3.0
COCC(C)n1c(SCC(=O)NCCC2=CCCCC2)nc2ccccc2c1=O (centres undefined)	92.5*	-10.6	11.5	2.7
Cc1ccc(NC(=O)c2ccc([N+](=O)[O-])o2)c(C)c1	94.3*	-19.9	-44.1	10.9
Cc1nc2ccc(C(=O)N/N=C/c3cc([N+](=O)[O-])ccc3O)cc2[nH]1	-0.1	-4.2	6.3	0.7
CCOC(=O)C1CCN(C(c2cccnc2)c2c(NC(=O)c3ccco3)sc(C)c2C)CC1 (centres undefined)	93.4*	-28.5	nt	41.8
CCc1nnc(NC(=O)CSc2nnc(-c3ccccc3O)n2-c2ccc(C)cc2C)s1	98.9*	11.0	nt	25.1
O=C(/C=C/c1ccc(O)cc1)c1ccc(O)cc1O	84.7*	-9.1	-17.8	-4.8
CNc1cc(CS(=O)c2ccccc2)nc(-c2ccccc2)n1 (centres undefined)	-1.3	6.6	17.7	14.4
CN1C=C/C(=C\c2cc[n+](C)c3ccccc23)c2ccccc21	100.6*	-3.8	13.5	69.1*
COC(=O)c1ccc(CSc2nc3c(c(=O)n2-c2ccc(Br)cc2)SCC3)o1	98.1*	3.5	2.3	14.7
Cc1cnc(C(=O)Nc2ccccc2F)cn1	-3.7	-2.7	0.9	18.4
Cc1ccc(S(=O)(=O)N2CCN(Cc3ccccc3C(F)(F)F)CC2)cc1	-0.2	7.5	18.3	1.6
CCOc1cc(CNc2ccc(OC)cc2)cc(Br)c1OCC(=O)NC(C)(C)C	99.9*	-26.9	36.0	50.2
O=C(CCCc1ccccc1)c1ccc2c(c1)OCCO2	-2.0	-11.1	88.9*	3.9
Cc1ccccc1N=C(NOCc1ccc(Cl)cc1Cl)c1nonc1N	12.8	-33.6	84.8*	77.8*
CCn1c2ccccc2c2cc(NC(=O)COc3ccc(OC)cc3)ccc21	1.2	1.3	34.8	33.6
CCCC(=O)NC(=S)Nc1cccc(Cl)c1N1CCCC1	21.7	14.0	81.2*	1.4
SMILES	L major viab	Arbovirus inh	CHOP inh	WT yeast gro inh
Cc1ncc([N+](=O)[O-])n1Cc1ccccc1F	49.9	-3.6	10.3	-2.7
CCSC(=S)Nc1c(C)n(C)n(-c2ccccc2)c1=O	9.7	1.2	7.2	2.6
C=CCc1cccc(CNc2c(C)cc(C)cc2C)c1O	-3.9	10.4	-26.1	14.2
O=C(/C=C/c1ccco1)Nc1cc(Cl)ccc1C(=O)O	-0.4	41.7*	0.4	-13.7
O=C(CSc1nnc(-c2ccc(S(=O)(=O)N3CCCC3)cc2)o1)N1CCCC1	0.5	nt	nt	nt
CCc1nnc(NC(=O)CSc2nc3ccccc3o2)s1	-8.9	26.3	-20.5	-4.9
Cc1cccc(C)c1N(CC(O)Cn1c2ccccc2c2ccccc21)S(C)(=O)=O (centres undefined)	36.6	-36.5	43.1	37.3
Cc1ccc(OCc2nnc(SCC(=O)CC(=O)Nc3ccccc3)o2)cc1	-8.0	-1.6	72.7*	-11.9
c1cnc2ccc(C(c3nnnn3C3CCCCC3)N3CCN4CCCC4C3)cc2c1 (centres undefined)	72.3*	16.2	-13.6	0.0
Cc1ccc(C(=O)n2c(N)nc3ccccc32)cc1	18.1	-0.5	74.8*	31.2
O=c1[nH][nH]c(-c2ccccc2O)c1C(C[N+](=O)[O-])c1ccc(Br)cc1 (centres undefined)	100.4*	-30.4	29.3	0.2
